Experiment [1] in a line: anti-His antibody binders, primary screen, artefact control for SMM control protein annotation, biochemical, small-molecule microarray, 635 nm fluorescence (AID 1128).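 Further: score merges feature fluorescence with signal-to-noise for each printed compound spot.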 Particulars: anti-His Alexa647 antibody binding, higher = more signal.
The test system of experiment [2] is Human papillomavirus type 1a E7 protein (residues 1-88). Nature of the experiment: HPV1a E7 small-molecule binders, primary screen, biochemical, small-molecule microarray, residues 1-88, 635 nm (AID 1129). Particulars: small-molecule microarray binding, fluorescence 635 nm; higher = more signal.
Experiment [3] has as its target Focal adhesion kinase 1 (Homo sapiens) (UniProt Q05397). Nature of the experiment: small-molecule microarray binders of FAK, primary screen, biochemical, 635/667 nm fluorescence, BSA, DTT (AID 1130).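 Further: composite of spot emission at 667 nm and signal to noise over triplicate slides.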 As to conditions: PTK2 binding, 635 nm fluorescence, higher = more signal.
The test system of experiment [4] is Fibrinogen (Alexa647-labelled). Nature of the experiment: fibrinogen binders on compound microarrays, profiling panel, artefact control for SMM control-protein annotation, biochemical, small-molecule microarray, 635/667 nm fluorescence (AID 1131).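 Further: z-score merges 667 nm fluorescence with per-spot signal-to-noise over triplicate slides.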 As to conditions: fibrinogen-A647 binding fluorescence, higher = more signal.
Experiment [5] concerns the target Follistatin (Homo sapiens) (UniProt P19883). Nature of the experiment: follistatin binders on small-molecule microarrays, primary screen, biochemical, small-molecule microarray, 635/667 nm fluorescence (AID 1132). Particulars: FST binding, 635 nm fluorescence, higher = more signal.
Experiment [6] has as its target Fibroblast growth factor 2 (Homo sapiens) (UniProt P09038). Nature of the experiment: FGF2 binders on small-molecule microarrays, primary screen, biochemical, small-molecule microarray, 635/667 nm fluorescence (AID 1133). As to conditions: small-molecule microarray binding, FGF2, fluorescence 635/667; higher = more signal.
Experiment [7] can be described thus: mitochondrial membrane potential change in A549 cells, profiling panel, cell-based, JC-1 fluorescence, basal, 24 h, 100 nL (AID 1138).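 Further: A549 lung adenocarcinoma cells under basal conditions with no added stimulus; test concentration not given here.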 Particulars: higher = more signal.
For a further experiment, the system named is Lefty1. Nature of the experiment: Lefty1 binders on small-molecule microarrays, primary screen, biochemical, small-molecule microarray, 635/667 nm fluorescence (AID 1139). As to conditions: small-molecule microarray binding, fluorescence 635/667; higher = more signal.
In experiment [8] the test system is wheat germ agglutinin (Triticum aestivum), Alexa647-labelled. Nature of the experiment: wheat germ agglutinin binders on compound microarrays, profiling panel, artefact control for SMM control-protein annotation, biochemical, small-molecule microarray, 635/667 nm fluorescence (AID 1140).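 Further: score merges 667 nm feature emission with signal to noise over triplicate slides.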 As to conditions: WGA-A647 binding, 635 nm fluorescence, higher = more signal.

The target in experiment [9] is Luciferin 4-monooxygenase (Photinus pyralis) (UniProt P08659). Nature of the experiment: firefly luciferase enzyme inhibitors, primary screen, biochemical, luminescence, purified enzyme, 2006 set (AID 1141).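 Further: cell-free assay with purified firefly luciferase at 100 ng per well in PBS; test concentration not given here.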 As to conditions: SteadyGlo luminescence, 30 min, higher = more signal, called active from +8 up or from −8 down.
Experiment [10] relates to Wnt5a (protein binding on small-molecule microarray). Nature of the experiment: Wnt5a binders on small-molecule microarray, primary screen, biophysical, 635/667 nm fluorescence (AID 1142).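 Further: fluorescence read at 667 nm with signal to noise per printed feature.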 Particulars: 635 nm fluorescence, higher = more signal.
Experiment [11] in a line: cell viability in Huh7 cells, primary screen, cytotoxicity control for HCV replication inhibitor project, CellTiter-Glo luminescence, basal, 48 h (AID 1143).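 Further: Huh7 hepatoma cells carrying a hepatitis C replication reporter with no stimulus; test concentration not given here.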 As to conditions: Huh7 HCV replicon, higher = more signal, called active from +8 up or from −8 down. (In general: ATP-based viability assays read luminescence as a measure of living cells.)
The nature of experiment [12]: P. aeruginosa biofilm formation inhibitors, primary screen, PAO1 strain, BacTiter-Glo luminescence, LB-PBS (AID 1144). Particulars: 12 h, higher = more signal.
A short description of experiment [13]: CREB reporter modulators without forskolin, primary screen, cell-based, PC12, CRE-LacZ reporter, unstimulated (AID 1145). Particulars: no forskolin, luminescence, 4.5 h, higher = more signal, called active from +8 up or from −8 down.
Experiment [14] can be described thus: CREB reporter modulators under forskolin, primary screen, cell-based, PC12, CRE-LacZ reporter, forskolin-stimulated (AID 1146).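 Further: PC12 cells with 6xCRE LacZ reporter stimulated by forskolin 10 µM; beta-galactosidase reporter signal reflecting CREB driven transcription.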 Particulars: luminescence, 4.5 h, higher = more signal, called active from +8 up or from −8 down.
Experiment [15] has as its target Streptavidin (Streptomyces avidinii) (UniProt P22629). Nature of the experiment: streptavidin binders on small-molecule microarray, primary screen, artefact control for SMM compound annotation, biophysical, 635/667 nm fluorescence (AID 1147).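 Further: signal reflects streptavidin binding to arrayed compounds as a control protein.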 Particulars: streptavidin binding, higher = more signal.
Experiment [16] can be described thus: small-molecule binders of probe aInhba, primary screen, biochemical, small-molecule microarray, 635/667 nm fluorescence (AID 1148).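 Further: score merges 667nm spot fluorescence with signal-to-noise for antibody binding to printed compounds.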 Particulars: higher = more signal.
The target in experiment [17] is Torsin-1A (Homo sapiens) (UniProt O14656). Nature of the experiment: torsin A binders from cell lysate, primary screen, small-molecule microarray, wild-type, 635/667 nm (AID 1149). Particulars: COS7 hTOR1A-WT lysate, 635 nm fluorescence, higher = more signal.
The target is the same in experiment [18]. Nature of the experiment: small-molecule binders of mutant TOR1A in lysate, primary screen, cell lysate, small-molecule microarray, COS7 lysate, 635/667 nm fluorescence (AID 1150).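 Further: score pools 667 nm emission and signal to noise measuring lysate protein binding.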 Particulars: COS7 hTOR1A mutant lysate, 635 nm fluorescence, higher = more signal.
Experiment [19] relates to Sonic hedgehog protein (Shh). Nature of the experiment: small-molecule binders of Shh protein, primary screen, biochemical, small-molecule microarray, 635/667 nm fluorescence (AID 1151).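 Further: Shh protein binding to compounds spotted on small-molecule microarray slides; score combines spot fluorescence intensity with signal-to-noise across triplicate slides.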 As to conditions: small-molecule microarray binding, 635 nm fluorescence; higher = more signal.

Activity calls are given as the source filed them. Unless noted, how the calls were made is not given here.

This passage reports composite z-score and z-score results from PubChem BioAssay.

Sequence of Follistatin (Homo sapiens) (P19883 whole entry, looked up): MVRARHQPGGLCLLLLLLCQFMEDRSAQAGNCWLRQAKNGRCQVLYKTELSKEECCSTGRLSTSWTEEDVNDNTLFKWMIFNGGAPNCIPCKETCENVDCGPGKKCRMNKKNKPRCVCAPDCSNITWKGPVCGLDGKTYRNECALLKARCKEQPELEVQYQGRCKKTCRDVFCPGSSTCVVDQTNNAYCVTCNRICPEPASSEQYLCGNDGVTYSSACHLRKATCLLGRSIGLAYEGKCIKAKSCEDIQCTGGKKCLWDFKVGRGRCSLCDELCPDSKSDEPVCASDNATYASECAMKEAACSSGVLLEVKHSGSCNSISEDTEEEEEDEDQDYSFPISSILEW
Sequence of Focal adhesion kinase 1 (Homo sapiens) (Q05397 whole entry, looked up): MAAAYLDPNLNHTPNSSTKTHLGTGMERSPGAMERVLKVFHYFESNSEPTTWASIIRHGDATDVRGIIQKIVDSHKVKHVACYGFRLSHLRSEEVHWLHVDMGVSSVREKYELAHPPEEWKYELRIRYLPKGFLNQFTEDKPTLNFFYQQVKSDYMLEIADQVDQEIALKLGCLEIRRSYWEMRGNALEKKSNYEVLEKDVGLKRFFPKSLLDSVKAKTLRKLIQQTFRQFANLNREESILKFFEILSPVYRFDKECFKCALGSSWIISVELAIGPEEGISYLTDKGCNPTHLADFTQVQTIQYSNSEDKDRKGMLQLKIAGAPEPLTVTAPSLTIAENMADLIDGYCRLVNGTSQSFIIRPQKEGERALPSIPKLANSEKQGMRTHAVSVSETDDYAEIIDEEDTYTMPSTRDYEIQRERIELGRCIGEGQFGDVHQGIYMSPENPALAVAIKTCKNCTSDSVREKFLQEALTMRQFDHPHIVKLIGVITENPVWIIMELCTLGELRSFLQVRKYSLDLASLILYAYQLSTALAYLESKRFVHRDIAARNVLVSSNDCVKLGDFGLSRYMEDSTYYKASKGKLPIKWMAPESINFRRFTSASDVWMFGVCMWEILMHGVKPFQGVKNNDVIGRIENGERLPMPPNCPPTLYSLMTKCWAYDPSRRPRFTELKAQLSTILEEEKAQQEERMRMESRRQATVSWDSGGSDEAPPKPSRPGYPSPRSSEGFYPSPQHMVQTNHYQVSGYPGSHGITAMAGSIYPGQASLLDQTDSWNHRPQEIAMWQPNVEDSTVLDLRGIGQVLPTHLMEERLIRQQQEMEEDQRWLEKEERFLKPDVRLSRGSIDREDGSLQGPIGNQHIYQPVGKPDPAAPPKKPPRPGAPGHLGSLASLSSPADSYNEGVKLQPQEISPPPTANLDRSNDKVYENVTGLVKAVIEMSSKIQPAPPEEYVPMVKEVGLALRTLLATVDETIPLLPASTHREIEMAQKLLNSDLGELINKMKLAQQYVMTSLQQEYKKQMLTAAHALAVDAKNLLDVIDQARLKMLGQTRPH
Sequence of Streptavidin (Streptomyces avidinii) (P22629 whole entry, looked up): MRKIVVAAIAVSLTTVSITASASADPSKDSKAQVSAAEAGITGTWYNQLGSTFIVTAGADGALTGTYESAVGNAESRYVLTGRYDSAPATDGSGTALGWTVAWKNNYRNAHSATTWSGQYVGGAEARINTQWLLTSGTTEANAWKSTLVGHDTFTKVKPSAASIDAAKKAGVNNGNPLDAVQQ
Sequence of Torsin-1A (Homo sapiens) (O14656 whole entry, looked up): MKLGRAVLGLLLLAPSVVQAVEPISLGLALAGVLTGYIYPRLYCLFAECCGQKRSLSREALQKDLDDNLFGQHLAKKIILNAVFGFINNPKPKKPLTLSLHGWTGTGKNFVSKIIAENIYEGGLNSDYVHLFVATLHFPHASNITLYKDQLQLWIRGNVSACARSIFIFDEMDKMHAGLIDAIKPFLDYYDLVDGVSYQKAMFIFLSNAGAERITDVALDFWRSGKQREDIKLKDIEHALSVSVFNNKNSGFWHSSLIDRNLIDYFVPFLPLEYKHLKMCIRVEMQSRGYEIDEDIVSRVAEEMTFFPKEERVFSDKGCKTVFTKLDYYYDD
Sequence of Fibroblast growth factor 2 (Homo sapiens) (P09038 whole entry, looked up): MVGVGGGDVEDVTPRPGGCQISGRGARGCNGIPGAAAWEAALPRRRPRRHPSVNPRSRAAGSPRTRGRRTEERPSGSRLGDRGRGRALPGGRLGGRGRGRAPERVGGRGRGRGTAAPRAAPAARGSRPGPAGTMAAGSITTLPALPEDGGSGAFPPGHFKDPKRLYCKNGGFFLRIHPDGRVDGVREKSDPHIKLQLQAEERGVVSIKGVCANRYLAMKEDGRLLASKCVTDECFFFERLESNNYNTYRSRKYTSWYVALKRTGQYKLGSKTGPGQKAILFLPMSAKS
Sequence of Luciferin 4-monooxygenase (Photinus pyralis) (P08659 whole entry, looked up): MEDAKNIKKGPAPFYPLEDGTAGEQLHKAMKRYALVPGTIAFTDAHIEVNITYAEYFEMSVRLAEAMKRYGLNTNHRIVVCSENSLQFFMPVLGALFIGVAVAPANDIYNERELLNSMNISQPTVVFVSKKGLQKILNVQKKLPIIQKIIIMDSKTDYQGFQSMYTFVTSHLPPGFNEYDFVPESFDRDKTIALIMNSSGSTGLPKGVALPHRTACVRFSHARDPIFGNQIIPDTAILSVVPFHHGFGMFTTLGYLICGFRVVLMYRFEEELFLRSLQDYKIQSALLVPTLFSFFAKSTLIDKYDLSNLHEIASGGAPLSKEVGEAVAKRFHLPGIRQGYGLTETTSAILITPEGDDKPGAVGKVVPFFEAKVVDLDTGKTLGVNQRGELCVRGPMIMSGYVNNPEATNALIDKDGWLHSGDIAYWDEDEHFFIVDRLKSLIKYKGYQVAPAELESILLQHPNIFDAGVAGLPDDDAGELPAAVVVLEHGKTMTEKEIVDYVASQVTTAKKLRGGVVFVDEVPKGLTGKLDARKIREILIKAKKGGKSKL

With `CN(C)CCCC[C@@H]1NC(=O)[C@H]2C[C@@H](C(=O)NCCCCCNC(=O)CS)[C@@H](c3cccc(OCCO)c3)N2C1=O`, the composite z-score came out at 1.32 in experiment [1]; 0.866 in [2]; 0.688 in experiment [3]; 0.44 in [4]; 1.41 in experiment [5]; 1.69 in [6]. Also, the composite z-score with Lefty1 was 1; in [8], -0.0708; in [10], 0.12; in experiment [15] it was 0.182; in experiment [16], -0.128; with Torsin-1A (Homo sapiens) [17], 0.537. Further, the composite z-score in the experiment with Torsin-1A (Homo sapiens) [18] was 0.749; in [19] it was 1.72. The z-score in [7] is 0.446; in experiment [9], -0.804 (inactive); in experiment [11] it was 0.358 (inactive); in experiment [12], -0.358 (inactive); in experiment [13], -0.114 (inactive); in [14] it was 0.547 (inactive).

Consider `COC(=O)[C@@]1(Cc2ccccc2)[C@H]2c3cc(C(=O)N4CCCC4)n(Cc4cccc5ccccc45)c3C[C@H]2CN1C(=O)c1ccccc1`, for which the composite z-score is 2.46 in experiment [1]; 1.17 in experiment [2]; 0.971 in [3]; 0.51 in experiment [4]; 0.184 in experiment [5]; -0.0086 in [6]. The composite z-score in the experiment with Lefty1 is -0.922; in experiment [8], 1.29; in experiment [10], 1.67; in experiment [15], 2.82; in [16] it was 1.52; in the experiment with Torsin-1A (Homo sapiens) [17], -0.0124. Also, the composite z-score with Torsin-1A (Homo sapiens) [18] is 0.669; in experiment [19] it was -0.27. The z-score in experiment [7] was 1.11; in [9], 1.4 (inactive); in experiment [11], -2.97 (inactive); in experiment [12], 0.786 (inactive); in experiment [13], 1.73 (inactive); in experiment [14], 0.941 (inactive).

Take `CC(C)C[C@H]1NC(=O)[C@@]23C(=O)N[C@@H](Cc4ccccc4)C2[C@H](C)[C@@]2(C)O[C@H]2C3/C=C/C/C=C\CNC(=O)[C@H](Cc2ccccc2)NC1=O` (stereo not given in full): the composite z-score in experiment [1] was 0.218; in [2] it was 0.45; in experiment [3] it was -0.291; in experiment [4], 0.183; in [5] it was 1.01; in [6], 0.717. Besides, the composite z-score in the experiment with Lefty1 was 1.24; in experiment [8], -0.204; in [10] it was 0.234; in experiment [15], -0.279; in experiment [16], -0.0189; in the experiment with Torsin-1A (Homo sapiens) [17], 0.839. The composite z-score was found to be 0.716 in the experiment with Torsin-1A (Homo sapiens) [18] and 2.06 in experiment [19]. Moreover, the z-score is 0.156 in experiment [7]; -3.01 (inactive) in experiment [9]; -0.73 (inactive) in [11]; -0.137 (inactive) in experiment [12]; -0.416 (inactive) in experiment [13]; -0.862 (inactive) in experiment [14].

As to `COC(=O)[C@@]1(Cc2ccc(F)cc2)[C@H]2c3cc(C(=O)N4CCCC4)n(Cc4cc(C)n(C)n4)c3C[C@H]2CN1C(=O)c1ccccc1`, the composite z-score was 1.85 in [1]; 1.26 in [2]; 1.03 in experiment [3]; 1.01 in [4]; 0.392 in experiment [5]; -0.47 in [6]. The composite z-score in the experiment on Lefty1 was -0.847; in experiment [8], 0.628; in experiment [10], 0.639; in experiment [15], 1.65; in experiment [16] it was 0.32; with Torsin-1A (Homo sapiens) [17], 0.0304. For the same compound, the composite z-score in the experiment with Torsin-1A (Homo sapiens) [18] is 1.04; in experiment [19], -1.06. Further, the z-score was 0.0507 in experiment [7]; 0.609 (inactive) in experiment [9]; -2 (inactive) in [11]; -0.132 (inactive) in experiment [12]; 0.583 (inactive) in [13]; 0.989 (inactive) in [14].

On to `CN1C(=O)C2C=CC(C(O)C3CCCCC3)N(Nc3ccc([N+](=O)[O-])cc3[N+](=O)[O-])C2C1=O` (stereo not given), for which the composite z-score is 1.08 in experiment [1]; 1.25 in experiment [2]; 0.622 in experiment [3]; 1.02 in experiment [4]; 1.07 in [5]; 0.0734 in experiment [6]. Moreover, the composite z-score in the experiment with Lefty1 is 0.182; in experiment [8], 0.497; in [10], 0.326; in [15], 1.2; in experiment [16], -0.024; in the experiment with Torsin-1A (Homo sapiens) [17], 1.27. The composite z-score with Torsin-1A (Homo sapiens) [18] is 1.04; in [19] it was -0.0056. For the same compound, the z-score was 1.37 in experiment [7]; 0.799 (inactive) in experiment [9]; 0.729 (inactive) in [11]; 1.17 (inactive) in experiment [12]; 0.626 (inactive) in experiment [13]; 1.37 (inactive) in experiment [14].
